Source: PubChem
Most compounds without a hit are left out; they make up all but 0.41% or so of the library.
MLL CXXC-DNA inh = MLL CXXC-DNA interaction inhibition. Potency, µM (series often up to 115 µM), most hits filed as inhibitors. actives 0.037% (n = 290,000). MLL-CXXC / FITC-HOXA9 DNA fluorescence polarization. Q03164; active means well fitted inhibition curve with a large enough effect in the polarisation, with a control signal flat, not every such curve was filed as active; inconclusive means small, poorly fitted or top-dose-only effect, or effect the other way, or a change in a side signal; inactive means no such curve, though single readings can be large or run the other way; the % refers to the polarisation
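Fluorescence polarization: 7 uM MLL-CXXC (stock) preincubated 5 min with compounds, then 50 nM fluorescein-HOX-A9 DNA (stock) added; 30 min ambient. Buffer 50 mM Tris-HCl pH 7.5, 50 mM NaCl, 1 mM DTT, 0.05% BSA.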
PKM2 act = increases activity of human pyruvate kinase M2 | AID 1631 | purified PKM2, Kinase-Glo ATP luminescence, activation; response scale: 0% is enzyme alone, no compound | Potency, µM (highest dose often 57.5 µM), usual class: activators | P14618 | actives 0.34% (n = 260,000); active means well fitted activation curve with a large enough effect; inconclusive means small, poorly fitted or top-dose-only effect; inactive means no such curve, though single readings can be large or run the other way; further: nearly all actives have a fitted effect of over 55% in size
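hPK-M2, >95% pure; 0.1 mM ADP / 0.5 mM PEP final; imidazole pH7.2 buffer w/ 7 mM MgCl2, 50 mM KCl; 1 h RT; Kinase-Glo lum. Intermediate enzyme activity for dual inhibitor/activator qHTS.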
Menin-MLL TR inh = menin-MLL binding inhibition, Texas Red mutant peptide; O00255; Potency, µM (top dose mostly 61.6 µM), hits mostly inhibitors; AID 1768; actives 0.23% (n = 270,000); Menin + Texas Red MLL mutant peptide, fluorescence polarization; active means well fitted inhibition curve with a large enough effect in the polarisation, with a control signal flat, not every such curve was filed as active; inconclusive means small, poorly fitted or top-dose-only effect, or effect the other way, or a change in a side signal; inactive means no such curve, though single readings can be large or run the other way; the % refers to the polarisation
Target sequence (O00255 whole entry, looked up): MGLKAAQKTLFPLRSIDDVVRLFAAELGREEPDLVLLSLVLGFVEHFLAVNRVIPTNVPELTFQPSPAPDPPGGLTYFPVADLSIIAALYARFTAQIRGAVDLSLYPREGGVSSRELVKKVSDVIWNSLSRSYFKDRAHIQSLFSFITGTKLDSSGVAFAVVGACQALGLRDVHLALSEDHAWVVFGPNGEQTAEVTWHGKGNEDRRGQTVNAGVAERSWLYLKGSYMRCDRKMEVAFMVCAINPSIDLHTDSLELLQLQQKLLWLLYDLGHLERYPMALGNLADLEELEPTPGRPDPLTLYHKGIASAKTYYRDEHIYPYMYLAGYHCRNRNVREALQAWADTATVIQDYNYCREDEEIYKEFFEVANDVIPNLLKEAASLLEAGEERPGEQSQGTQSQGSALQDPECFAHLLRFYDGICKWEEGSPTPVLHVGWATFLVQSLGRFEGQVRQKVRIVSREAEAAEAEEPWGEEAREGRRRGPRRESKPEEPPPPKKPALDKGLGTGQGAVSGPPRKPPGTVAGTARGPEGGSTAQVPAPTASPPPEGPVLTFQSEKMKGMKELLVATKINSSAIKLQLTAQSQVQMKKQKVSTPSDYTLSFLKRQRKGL
Menin MLL FP FL = inhibitors of human menin-MLL interaction, wild-type MLL peptide | Fluorescence polarization, fluorescein-MLL peptide displacement from menin | 290,000 tested, under 10 active | FP activity change, % at 61.4 µM; active means well fitted curve in the direction sought with a large enough effect in the polarisation, not every such curve was filed as active; inconclusive means small, poorly fitted or top-dose-only effect, or effect the other way, or a change in a side signal; inactive means no such curve, though single readings can be large or run the other way; the % refers to the polarisation
Of the large screens only hits and unclear results are named; the others gave an inactive call.

Brc1ccc(OCc2nnnn2-c2ccccc2)cc1	MLL CXXC-DNA inh inconclusive, PKM2 act 25.1µM
Cc1ccc(NS(=O)(=O)c2cc3c4c(cccc4c2)C(=O)NC3=O)cc1	Menin-MLL TR inh inconclusive
Cc1occc1-c1nnc(SCC(=O)c2ccc(Cl)cc2)n1C	none
Clc1ccccc1-c1nn2c(Cn3cnc4ccccc43)nnc2s1	PKM2 act 3.98µM
CC(=O)OCC(NC(=O)C(COCc1ccccc1)NC(=O)OC(C)(C)C)C1OC(n2ccc(=O)[nH]c2=O)C(OC(C)=O)C1OC(C)=O (stereo unspecified)	none (no result: MLL CXXC-DNA inh, PKM2 act)
O=C1CCCC1C(O)c1ccc2ccccc2c1 (stereo unspecified)	none (no result: MLL CXXC-DNA inh, PKM2 act)
Cc1cc(C)n(-c2cc(N3CCN(S(=O)(=O)c4ccc(C)c(C)c4)CC3)ccc2[N+](=O)[O-])n1	none (no result: Menin-MLL TR inh)
O=S(=O)(c1cccs1)N1CCN(Cc2nc3ccccc3s2)CC1	PKM2 act 22.4µM
Cc1ccc(CNc2ccc(O)cc2)cc1	Menin-MLL TR inh 17.8µM (no result: MLL CXXC-DNA inh)
Cc1cccc(C)c1NC(=S)NCCc1ccc(O)c(O)c1	PKM2 act 28.2µM
CCCCOC(=O)CSc1nc(N)c(C#N)c(-c2ccc(OCC)cc2)c1C#N	Menin-MLL TR inh inconclusive
O=C(O)c1cccc(Cn2c(Cl)c(/C=N/NC(=O)c3cc4ccccc4cc3O)sc2=O)c1	PKM2 act 31.6µM (no result: Menin-MLL TR inh)
Cc1cc(C)c(C#N)c(SCCS(=O)(=O)c2ccc(Cl)cc2)n1	PKM2 act 20µM (no result: Menin-MLL TR inh)
CCOC(=S)SCc1cn2ccccc2n1	Menin MLL FP FL inconclusive
COCCCNC(=O)COc1ccc(S(=O)(=O)Nc2ccccc2)cc1	PKM2 act 14.1µM
Cc1noc(C)c1C(=O)N1CCC2(CCCN(c3ccccn3)C2)CC1	none (no result: MLL CXXC-DNA inh, PKM2 act)
COC(=O)c1ccc(-c2ccc(C3C4C=CCC(C)C4C(=O)N3Cc3ccccc3)c(F)c2)cc1 (stereo unspecified)	Menin-MLL TR inh inconclusive (no result: MLL CXXC-DNA inh, PKM2 act)
O=S(=O)(Nc1cc(O)cc2cccnc12)c1ccc(Br)s1	Menin-MLL TR inh inconclusive (no result: MLL CXXC-DNA inh, PKM2 act)
O=C(OCc1nc2ccccc2s1)C1CCN(S(=O)(=O)c2cccs2)CC1	PKM2 act 8.91µM
CC(O)[C@H]1CNC(=O)C(=O)N1CCC12CC3CC(CC(C3)C1)C2 (stereo partly specified)	none (no result: Menin-MLL TR inh)
COC(=O)C1=C(C)N=c2s/c(=C/c3ccoc3)c(=O)n2C1c1ccccc1 (stereo unspecified)	MLL CXXC-DNA inh inconclusive, PKM2 act 22.4µM, Menin-MLL TR inh inconclusive, Menin MLL FP FL inconclusive
COc1ccc(NC(=O)/C(C#N)=C/c2ccc(OCc3ccccc3F)cc2)cc1	Menin-MLL TR inh 17.8µM
COc1ccc(OCc2nn3c(Cn4cnc5ccccc54)nnc3s2)cc1	PKM2 act 25.1µM
COc1cc(Cl)c(NS(=O)(=O)c2cc3[nH]c(=O)c(=O)[nH]c3cc2C)c(OC)c1	none (no result: MLL CXXC-DNA inh)
O=C1C2C3c4ccccc4C(c4ccccc43)C2C(=O)N1c1nc(-c2ccccc2)cs1 (stereo unspecified)	Menin-MLL TR inh 11.2µM
O=C1NN(c2ccccc2)C(=O)/C1=C\c1ccccc1OCC(=O)N1CCOCC1	MLL CXXC-DNA inh inconclusive, PKM2 act 10µM
C=C(C)C(=O)Nc1cccc(C2=NOC3(C2)C[C@@H](C(N)=O)N(C(=O)/C=C/C=C/C)C3)c1 (stereo partly specified)	PKM2 act 12.6µM (no result: Menin-MLL TR inh)
CCOC(=O)CSc1nnc(-c2ccoc2C)n1-c1ccc(OCC)cc1	PKM2 act 39.8µM
CC1CC=CC2C1C(=O)N(Cc1ccccc1)C2c1ccoc1 (stereo unspecified)	Menin MLL FP FL inconclusive (no result: MLL CXXC-DNA inh, PKM2 act)
O=C(CCc1nc2ccccc2s1)N1CCN(S(=O)(=O)c2cccs2)CC1	PKM2 act inconclusive
Cc1cc(NC(=O)CSc2nnc(-c3ccoc3C)o2)no1	PKM2 act 15.8µM
O=C(CN1CCC(c2nc3ccccc3s2)CC1)N1CCCCC1	MLL CXXC-DNA inh inconclusive
COC(=O)c1cc(NC(=O)c2ccccc2)c(=O)oc1/C=C/Nc1ccc(Oc2ccccc2)cc1	MLL CXXC-DNA inh inconclusive, Menin-MLL TR inh 10µM, Menin MLL FP FL inconclusive
C=CCN(C)CCCCCCOc1ccc(C(=O)c2ccc(Br)cc2)c(F)c1	Menin-MLL TR inh inconclusive (no result: MLL CXXC-DNA inh, PKM2 act)
CCC(=O)C(C(=O)OC)[C@H](CCc1ccccc1)NC(=O)OC (stereo partly specified)	none (no result: MLL CXXC-DNA inh, PKM2 act)
Cc1ccc(S(=O)(=O)N2CCN(C(=O)CCN3C(=O)c4ccccc4C3=O)CC2)cc1C	PKM2 act 5.62µM
